Results taken from PubChem BioAssay.
For some assays here: Potency and affinity values are given separately. The source made the active and inactive calls. Unless noted, how the calls were made is not given here.

Legend:
[1] = antimalarial activity against Dd2 strain (AID 2302;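 active means growth inhibition above 50% at the single 2 µM test dose, taken to imply half-maximal potency below 2 µM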;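 further: 0% = DMSO untreated growth and 100% = chloroquine plus artemisinin killed control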); details: P. falciparum Dd2 in RBCs, LDH growth readout, 72 h; at 2 µM; hits give high values
[2] = HepG2 cytotoxicity, primary screen, cytotoxicity control for P. falciparum antimalarial project, cell-based, ATP luminescence (AID 2303;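 active means inhibition above 50%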;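 further: 0% = DMSO wells and 100% = digitonin-killed cells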); details: HepG2 viability, 24-48 h, at 10 µM, hits give high values
[3] = molecular target: L-lactate dehydrogenase (Plasmodium falciparum (isolate CDC / Honduras)) (UniProt Q27743); test: PfLDH activity inhibition – cell lysate, 3D7 strain, counter-screen for P. falciparum growth inhibition project (AID 2304);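 further: 0% = vehicle and 100% = reference inhibitor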; details: P. falciparum 3D7 crude extract, LDH APAD/NBT absorbance; at 2 µM; hits give high values
L-lactate dehydrogenase (Plasmodium falciparum (isolate CDC / Honduras)), sequence (Q27743 whole entry, looked up): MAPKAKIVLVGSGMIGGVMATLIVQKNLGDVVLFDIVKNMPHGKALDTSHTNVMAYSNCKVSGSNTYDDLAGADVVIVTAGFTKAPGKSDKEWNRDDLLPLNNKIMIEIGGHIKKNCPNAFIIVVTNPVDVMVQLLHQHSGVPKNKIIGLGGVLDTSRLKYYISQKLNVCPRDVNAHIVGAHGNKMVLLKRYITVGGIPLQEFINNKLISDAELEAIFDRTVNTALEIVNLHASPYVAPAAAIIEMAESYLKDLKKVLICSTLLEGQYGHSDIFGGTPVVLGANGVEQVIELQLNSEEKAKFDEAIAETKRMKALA

[4] = inhibition of 3D7 malaria parasite growth – strain 3D7 (AID 2306);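 further: 0% = DMSO wells and 100% = chloroquine plus artemisinin control wells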; details: P. falciparum 3D7 erythrocytic growth, LDH absorbance, 72 h; at 2 µM; hits give high values
[5] = molecular target: Calcium-dependent protein kinase 1 (Plasmodium falciparum (isolate 3D7)) (UniProt P62344); test: PfCDPK1 kinase inhibitors, biochemical, TCAMS library (AID 1159585; cut-off not given, nearly all actives have IC50 up to about 0.98 µM;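 further: inhibitors leave more ATP so luminescence rises with inhibition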); details: recombinant PfCDPK1, Kinase-Glo ATP depletion luminescence
Calcium-dependent protein kinase 1 (Plasmodium falciparum (isolate 3D7)), sequence (P62344 whole entry, looked up): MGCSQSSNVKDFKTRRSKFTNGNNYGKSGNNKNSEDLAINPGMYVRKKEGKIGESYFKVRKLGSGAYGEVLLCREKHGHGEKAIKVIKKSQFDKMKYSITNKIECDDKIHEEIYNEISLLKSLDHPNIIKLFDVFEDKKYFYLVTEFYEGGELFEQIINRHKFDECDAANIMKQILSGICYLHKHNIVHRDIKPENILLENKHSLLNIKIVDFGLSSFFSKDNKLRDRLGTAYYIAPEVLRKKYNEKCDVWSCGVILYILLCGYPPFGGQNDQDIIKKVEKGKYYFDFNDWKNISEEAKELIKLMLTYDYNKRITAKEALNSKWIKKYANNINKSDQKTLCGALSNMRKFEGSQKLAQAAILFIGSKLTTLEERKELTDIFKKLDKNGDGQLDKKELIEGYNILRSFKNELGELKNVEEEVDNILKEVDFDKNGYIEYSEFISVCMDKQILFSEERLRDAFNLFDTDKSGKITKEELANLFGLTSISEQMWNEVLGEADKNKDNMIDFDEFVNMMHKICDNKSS

[6] = molecular target: Plasmodium falciparum protein kinase 6 (PK6, PF3D7_1337100) (UniProt Q8IDW1); test: PfPK6 kinase inhibitors, biochemical, TCAMS library (AID 1159586); details: recombinant PfPK6, Kinase-Glo ATP depletion luminescence
Plasmodium falciparum protein kinase 6 (PK6, PF3D7_1337100), sequence (Q8IDW1 1-305): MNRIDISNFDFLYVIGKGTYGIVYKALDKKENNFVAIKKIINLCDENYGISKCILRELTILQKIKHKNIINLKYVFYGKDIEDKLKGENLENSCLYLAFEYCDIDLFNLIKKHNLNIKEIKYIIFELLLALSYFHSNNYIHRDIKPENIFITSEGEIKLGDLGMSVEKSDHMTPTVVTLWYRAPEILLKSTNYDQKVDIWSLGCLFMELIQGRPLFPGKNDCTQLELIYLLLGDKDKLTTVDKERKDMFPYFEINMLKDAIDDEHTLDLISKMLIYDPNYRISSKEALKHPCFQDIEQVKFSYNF

[7] = molecular target: Protein kinase 7 (PK7), Plasmodium falciparum 3D7 (PF3D7_0213400) (UniProt Q7YTF7); test: inhibition of Plasmodium PK7 catalytic activity – biochemical, TCAMS antimalarial set, Kinase-Glo luminescence (AID 1159587); details: recombinant PfPK7, Kinase-Glo ATP depletion luminescence
Protein kinase 7 (PK7), Plasmodium falciparum 3D7 (PF3D7_0213400), sequence (Q7YTF7 1-343): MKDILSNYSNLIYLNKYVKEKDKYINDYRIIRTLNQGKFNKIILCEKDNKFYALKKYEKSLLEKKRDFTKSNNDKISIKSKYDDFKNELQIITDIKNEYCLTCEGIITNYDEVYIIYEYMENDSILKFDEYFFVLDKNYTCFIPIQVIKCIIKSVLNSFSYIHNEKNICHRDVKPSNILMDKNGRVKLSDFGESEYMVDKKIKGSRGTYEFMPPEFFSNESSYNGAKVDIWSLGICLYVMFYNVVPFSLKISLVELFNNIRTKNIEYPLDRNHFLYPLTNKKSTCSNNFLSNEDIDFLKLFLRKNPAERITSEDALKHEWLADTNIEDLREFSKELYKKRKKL

[8] = molecular target: Calcium-dependent protein kinase 4 (Plasmodium falciparum (isolate 3D7)) (UniProt Q8IBS5); test: PfCDPK4 kinase inhibitors, biochemical, TCAMS library (AID 1159588; cut-off not given, nearly all actives have IC50 up to about 0.91 µM); details: recombinant PfCDPK4, Kinase-Glo ATP depletion luminescence
Calcium-dependent protein kinase 4 (Plasmodium falciparum (isolate 3D7)), sequence (Q8IBS5 whole entry, looked up): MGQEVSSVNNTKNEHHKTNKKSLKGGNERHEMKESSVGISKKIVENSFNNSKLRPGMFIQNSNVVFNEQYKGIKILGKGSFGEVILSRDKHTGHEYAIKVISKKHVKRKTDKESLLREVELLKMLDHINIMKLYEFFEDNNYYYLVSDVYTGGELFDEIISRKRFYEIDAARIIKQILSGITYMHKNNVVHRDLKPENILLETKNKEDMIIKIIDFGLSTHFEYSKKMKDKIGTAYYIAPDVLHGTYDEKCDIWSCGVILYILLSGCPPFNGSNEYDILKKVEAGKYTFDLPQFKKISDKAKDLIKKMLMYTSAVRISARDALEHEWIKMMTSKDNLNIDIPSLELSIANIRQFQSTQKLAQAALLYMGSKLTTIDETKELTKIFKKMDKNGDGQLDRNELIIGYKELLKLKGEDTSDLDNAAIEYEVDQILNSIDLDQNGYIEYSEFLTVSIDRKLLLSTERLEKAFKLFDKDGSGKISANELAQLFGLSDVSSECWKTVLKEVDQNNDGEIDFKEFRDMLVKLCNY

CCOC(=O)c1ccc(NC(=O)Nc2cccc(-c3ccc(-c4nc5ccccc5[nH]4)cc3)c2)cc1
inactive: inhibition [3] -2% | outcome [5] | outcome [6] | outcome [7] | outcome [8]
active: growth inhibition [1] 86% | inhibition [2] 54% | growth inhibition [4] 100%

COc1ccc(CCNCCCCCNCCc2ccc(Cl)cc2)cc1OC
inactive: growth inhibition [1] -2% | inhibition [2] 32% | inhibition [3] -11% | outcome [5] | outcome [6] | outcome [7] | outcome [8]
active: growth inhibition [4] 101%

CCCCCN1CCC(CNS(=O)(=O)c2ccc(C(=O)Nc3cccc(C(F)(F)F)c3)cc2)CC1
active: growth inhibition [4] 98%
inactive: growth inhibition [1] 13% | inhibition [2] 13% | inhibition [3] -7% | outcome [5] | outcome [6] | outcome [7] | outcome [8]

O=C(/C=C/c1ccc(Cl)c(Cl)c1)NCCCCCN1CCC(NC(=O)Nc2ccc(Cl)cc2F)CC1
inactive: growth inhibition [1] 40% | inhibition [3] -8% | outcome [5] | outcome [6] | outcome [7] | outcome [8]
active: inhibition [2] 100% | growth inhibition [4] 101%

CCCC(C)C(=O)N1CCOC(COCc2cccc(C(F)(F)F)c2)(c2ccc(Cl)cc2)C1 (stereo not given)
active: growth inhibition [1] 91% | growth inhibition [4] 97%
inactive: inhibition [2] 2% | inhibition [3] 0% | outcome [5] | outcome [6] | outcome [7] | outcome [8]

CC1(C)N=C(N)N=C(N)N1OCc1ccc(-c2ccccc2)cc1
inactive: inhibition [3] -6% | outcome [5] | outcome [6] | outcome [7] | outcome [8]
active: growth inhibition [1] 97% | inhibition [2] 64% | growth inhibition [4] 95%

COc1ccc(Br)cc1/C=C/C(=O)Nc1cccc(C2CCCN(C)C2)c1 (stereo not given)
active: growth inhibition [4] 99%
inactive: growth inhibition [1] 30% | inhibition [2] 12% | inhibition [3] 1% | outcome [5] | outcome [6] | outcome [7] | outcome [8]

C[C@@H](N)C#Cc1cc2c(Nc3ccc(OCc4cccc(F)c4)c(Cl)c3)ncnc2s1
inactive: growth inhibition [1] 23% | inhibition [2] 17% | inhibition [3] -5% | outcome [5] | outcome [6] | outcome [7] | outcome [8]
active: growth inhibition [4] 89%

Cn1cc(CN2CCCC(COC(c3ccc(F)cc3)c3ccc(F)cc3)C2)cn1 (stereo not given)
inactive: inhibition [2] 15% | inhibition [3] 4% | outcome [5] | outcome [6] | outcome [7] | outcome [8]
active: growth inhibition [1] 100% | growth inhibition [4] 98%

COc1ccc2nc(-c3ccccc3)cc(NN=Cc3ccc([N+](=O)[O-])o3)c2c1
inactive: inhibition [3] -7% | outcome [5] | outcome [6] | outcome [7] | outcome [8]
active: growth inhibition [1] 99% | inhibition [2] 90% | growth inhibition [4] 100%

Cc1cc(N[C@@H](CC(C)C)C(=O)NCc2cccs2)nc(NCCc2ccccc2)n1
inactive: growth inhibition [1] 8% | inhibition [2] 1% | inhibition [3] -2% | outcome [5] | outcome [6] | outcome [7] | outcome [8]
active: growth inhibition [4] 94%

COc1ccccc1C(=O)Nc1ccc(Nc2nc(C)cc(N(C)C)n2)cc1
active: growth inhibition [1] 76% | growth inhibition [4] 100%
inactive: inhibition [2] 1% | inhibition [3] 3% | outcome [5] | outcome [6] | outcome [7] | outcome [8]

CCOC(=O)c1cn(CC)c2cc(O[C@@H]3CCN(C(=O)OC(C)(C)C)C3)ccc2c1=O
active: growth inhibition [1] 94% | growth inhibition [4] 97%
inactive: inhibition [2] 13% | inhibition [3] -8% | outcome [5] | outcome [6] | outcome [7] | outcome [8]

CCCCOC(=O)NCCCC[C@H](NC(=O)OC(C)(C)C)C(=O)N[C@H](C(=O)OC(c1ccccc1)c1ccccc1)[C@H]1O[C@@H](n2ccc(=O)[nH]c2=O)[C@@H]2OC(C)(C)O[C@@H]21
active: growth inhibition [1] 65% | growth inhibition [4] 87%
inactive: inhibition [2] 7% | inhibition [3] 4% | outcome [5] | outcome [6] | outcome [7] | outcome [8]

Cc1cc(N2CCOCC2)nc2ccc(NC(=O)c3ccc(Cl)c([N+](=O)[O-])c3)cc12
inactive: growth inhibition [1] 15% | inhibition [2] 12% | inhibition [3] 3% | outcome [5] | outcome [6] | outcome [7] | outcome [8]
active: growth inhibition [4] 98%

CCOc1ccc(-c2nonc2NC(=O)c2ccccc2F)cc1OCC
inactive: inhibition [2] -8% | inhibition [3] 0% | outcome [5] | outcome [6] | outcome [7] | outcome [8]
active: growth inhibition [1] 100% | growth inhibition [4] 90%

Nc1nccc2ccc(-c3ccc4ncccc4c3)cc12
active: growth inhibition [1] 100% | inhibition [2] 97% | growth inhibition [4] 100%
inactive: inhibition [3] -7% | outcome [5] | outcome [6] | outcome [7] | outcome [8]

CCOc1ccccc1NC(=O)C(Sc1nc(C)cc(C)c1C#N)c1ccccc1 (stereo not given)
inactive: inhibition [2] -1% | inhibition [3] -3% | outcome [5] | outcome [6] | outcome [7] | outcome [8]
active: growth inhibition [1] 98% | growth inhibition [4] 99%

Cc1cc(CNC(=O)[C@H](CC2CCCCC2)Nc2ccc(C#N)c3ccccc23)c(C(F)(F)F)o1
inactive: inhibition [2] 13% | inhibition [3] 3% | outcome [5] | outcome [6] | outcome [7] | outcome [8]
active: growth inhibition [1] 55% | growth inhibition [4] 87%

O=C(Nc1cccc(-c2csc(-c3nc4ccccc4[nH]3)c2)c1)c1cccnc1
active: growth inhibition [4] 98%
inactive: growth inhibition [1] 45% | inhibition [2] 18% | inhibition [3] -5% | outcome [5] | outcome [6] | outcome [7] | outcome [8]

NS(=O)(=O)c1cncc(-c2ccc3nccc(-c4cn[nH]c4)c3n2)c1
active: growth inhibition [1] 100% | growth inhibition [4] 99%
inactive: inhibition [2] 33% | inhibition [3] -2% | outcome [5] | outcome [6] | outcome [7] | outcome [8]

O=S(=O)(NC1=NCCC1)c1cccc(Nc2nc(C(F)(F)F)nc3ccccc23)c1
inactive: growth inhibition [1] 8% | inhibition [2] 6% | inhibition [3] 0% | outcome [5] | outcome [6] | outcome [7] | outcome [8]
active: growth inhibition [4] 83%

O=c1ccc2ccc(F)cc2n1CCN1CCC(NCc2ccc(-c3ccccn3)s2)CC1
active: growth inhibition [4] 98%
inactive: growth inhibition [1] 30% | inhibition [2] -12% | inhibition [3] -1% | outcome [5] | outcome [6] | outcome [7] | outcome [8]

O=C(Nc1ccc2c(c1)CCNCC2)c1ccc(-c2ccc(Cl)cc2)cc1
inactive: growth inhibition [1] 38% | inhibition [3] 0% | outcome [5] | outcome [6] | outcome [7] | outcome [8]
active: inhibition [2] 71% | growth inhibition [4] 96%

CS(=O)(=O)CCNCc1ccc(-c2ccc3c(Nc4ccc(Oc5ccccn5)cc4)ccnc3c2)o1
inactive: inhibition [2] 0% | inhibition [3] -7% | outcome [5] | outcome [6] | outcome [7] | outcome [8]
active: growth inhibition [1] 99% | growth inhibition [4] 100%

O=S(=O)(c1c(Cl)cc(Cl)cc1Cl)N1CCCCC(c2ccc(C(F)(F)F)cc2)=N1
active: growth inhibition [1] 99% | growth inhibition [4] 98%
inactive: inhibition [2] 6% | inhibition [3] -5% | outcome [5] | outcome [6] | outcome [7] | outcome [8]

O=C(Cc1cnc[nH]1)Nc1cccc(-c2cccc(-c3nc4ccc(F)cc4[nH]3)c2)c1
active: growth inhibition [1] 97% | growth inhibition [4] 101%
inactive: inhibition [2] 21% | inhibition [3] 2% | outcome [5] | outcome [6] | outcome [7] | outcome [8]

CC(C)(C)c1ccc(NC(=O)N[C@@H]2CCN(c3ccnc4ccccc34)C2)cc1
active: growth inhibition [1] 96% | growth inhibition [4] 102%
inactive: inhibition [2] 23% | inhibition [3] 0% | outcome [5] | outcome [6] | outcome [7] | outcome [8]

CCOc1cc(C(=O)NC2CC(C)(C)NC(C)(C)C2)ccc1-c1cc2cc(Cl)c(Cl)cc2[nH]1
active: growth inhibition [4] 101%
inactive: growth inhibition [1] 46% | inhibition [2] 37% | inhibition [3] -1% | outcome [5] | outcome [6] | outcome [7] | outcome [8]

CC(C)NCC(O)Cn1c2ccc(Br)cc2c2cc(Br)ccc21 (stereo not given)
inactive: inhibition [3] -1% | outcome [5] | outcome [6] | outcome [7] | outcome [8]
active: growth inhibition [1] 100% | inhibition [2] 100% | growth inhibition [4] 99%

O=C(/C=C/c1ccc(Cl)c(Cl)c1)NCCCCCN1CCC(n2c(=O)[nH]c3ccccc32)CC1
active: growth inhibition [4] 97%
inactive: growth inhibition [1] -1% | inhibition [2] 38% | inhibition [3] 2% | outcome [5] | outcome [6] | outcome [7] | outcome [8]

Cc1c(O)cccc1Nc1ccnc2ccc(C(F)(F)F)cc12
inactive: inhibition [2] -15% | inhibition [3] -2% | outcome [5] | outcome [6] | outcome [7] | outcome [8]
active: growth inhibition [1] 51% | growth inhibition [4] 96%

CN1CCCN(Cc2cccc(-c3ccc(NC(=O)c4cccc(Cl)c4)cc3)c2)CC1
active: growth inhibition [4] 90%
inactive: growth inhibition [1] 10% | inhibition [2] 34% | inhibition [3] -3% | outcome [5] | outcome [6] | outcome [7] | outcome [8]

CC(C)CCN1CCCN(Cc2ccc(C(=O)NCc3ccc(Cl)cc3)cc2)CC1
inactive: growth inhibition [1] -4% | inhibition [2] 16% | inhibition [3] 1% | outcome [5] | outcome [6] | outcome [7] | outcome [8]
active: growth inhibition [4] 84%

COc1ccc(N2CCN(CCCCNC(=O)c3ccc(NC(=O)c4cccc(Cl)c4)cc3)CC2)c(OC)c1
inactive: growth inhibition [1] 33% | inhibition [2] 18% | inhibition [3] 0% | outcome [5] | outcome [6] | outcome [7] | outcome [8]
active: growth inhibition [4] 101%

Cc1cnc(C(=O)Nc2ccc3c(c2)CCCN(Cc2c[nH]c4cnccc24)C3)cn1
inactive: growth inhibition [1] 20% | inhibition [2] 0% | inhibition [3] -3% | outcome [5] | outcome [6] | outcome [7] | outcome [8]
active: growth inhibition [4] 92%

COc1cc(N(Cc2ccccc2C)S(=O)(=O)Cc2ccccc2[N+](=O)[O-])c(OC)cc1Cl
inactive: growth inhibition [1] 44% | inhibition [2] 16% | inhibition [3] -2% | outcome [5] | outcome [6] | outcome [7] | outcome [8]
active: growth inhibition [4] 94%

Clc1ccc(CNc2nc(NCCc3cnc[nH]3)nc(N3CCCC4CCCCC43)n2)cc1 (stereo not given)
inactive: inhibition [2] 10% | inhibition [3] 4% | outcome [5] | outcome [6] | outcome [7] | outcome [8]
active: growth inhibition [1] 100% | growth inhibition [4] 101%

N#Cc1ccc(NC(=NCc2ccc(Cl)cc2Cl)Nc2cccc(Cl)c2Cl)c(O)c1
active: growth inhibition [1] 75% | growth inhibition [4] 97%
inactive: inhibition [2] 3% | inhibition [3] -6% | outcome [5] | outcome [6] | outcome [7] | outcome [8]

CCCS(=O)(=O)c1nc(S(=O)(=O)c2ccc(Cl)cc2)c(N2CCCCC2)s1
active: growth inhibition [4] 87%
inactive: growth inhibition [1] 34% | inhibition [2] 3% | inhibition [3] -3% | outcome [5] | outcome [6] | outcome [7] | outcome [8]
